# Results published in ChEMBL document CHEMBL3988442, “University of Dundee, Small-Polar-MMV Screening Library” (2021).
# Target: T1, Methionyl-tRNA synthetase, putative (Leishmania donovani (strain BPK282A1)) (UniProt E9BF75)
# T1 sequence (whole entry): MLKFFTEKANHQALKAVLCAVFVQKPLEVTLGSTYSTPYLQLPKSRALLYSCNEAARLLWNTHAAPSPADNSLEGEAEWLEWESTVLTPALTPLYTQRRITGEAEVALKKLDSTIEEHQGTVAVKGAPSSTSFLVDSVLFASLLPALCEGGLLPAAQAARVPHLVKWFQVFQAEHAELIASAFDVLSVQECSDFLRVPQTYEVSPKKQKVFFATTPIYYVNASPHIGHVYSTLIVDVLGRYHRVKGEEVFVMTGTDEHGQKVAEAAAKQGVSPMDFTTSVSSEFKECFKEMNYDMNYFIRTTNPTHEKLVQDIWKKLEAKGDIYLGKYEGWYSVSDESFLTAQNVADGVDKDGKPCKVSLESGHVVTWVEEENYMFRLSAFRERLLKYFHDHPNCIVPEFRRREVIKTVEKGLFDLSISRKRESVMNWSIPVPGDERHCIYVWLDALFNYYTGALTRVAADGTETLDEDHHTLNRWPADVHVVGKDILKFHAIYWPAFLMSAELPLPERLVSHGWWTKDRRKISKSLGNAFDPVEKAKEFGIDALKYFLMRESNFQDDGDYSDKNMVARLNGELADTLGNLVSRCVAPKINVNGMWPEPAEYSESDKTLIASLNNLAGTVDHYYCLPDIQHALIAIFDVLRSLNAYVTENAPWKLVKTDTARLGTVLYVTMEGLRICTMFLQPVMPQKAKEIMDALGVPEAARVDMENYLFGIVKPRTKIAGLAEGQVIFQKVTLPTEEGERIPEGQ
# Assay: Leishmania donovani Methionine tRNA synthetase (LdMetRS):v7. Dose response assay
# Format: functional
# Set-up: conc 80 nM, time 150 minutes
compound,measurement,setting,value
FC1(F)CCN(Cc2ccccn2)CC12CCN(c1ncccn1)C2 (centres undefined),PXC50,MAX_EFFECT 3.628117914,< 4
same,PXC50,MAX_EFFECT 16.82242991,< 4
FC1(F)CCN(Cc2cccnc2)CC12CCN(c1cnccn1)C2 (centres undefined),PXC50,MAX_EFFECT 4.081632653,< 4
same,PXC50,MAX_EFFECT 6.355140187,< 4
Cc1nc(N(C)C)c2c3c(sc2n1)CCCC3,PXC50,MAX_EFFECT 4.166666667,< 4
same,PXC50,MAX_EFFECT 4.385964912,< 4
Cc1nc(N2CCC(N)C2)c2ccsc2n1 (centres undefined),PXC50,MAX_EFFECT 4.663212435,< 4
same,PXC50,MAX_EFFECT 6.914893617,< 4
O=C(NCC1CCCCC1)c1cc(=O)c2cc[nH]c(=O)c2o1,PXC50,MAX_EFFECT 5.901116427,< 4
same,PXC50,MAX_EFFECT 6.333973129,< 4
OC1CCc2cc(Cl)cc(Cl)c21 (centres undefined),PXC50,MAX_EFFECT 6.26349892,< 3
same,PXC50,MAX_EFFECT 9.69581749,< 3
CC(C)C[C@@H](COc1cccc(F)c1Oc1ccc(Cl)cc1)N(C)C,PXC50,MAX_EFFECT 6.418219462,< 4
same,PXC50,MAX_EFFECT 11.30063966,< 4
Cc1nc(NCCCNS(C)(=O)=O)c2c3c(sc2n1)CCC3,PXC50,MAX_EFFECT 6.914893617,< 4
same,PXC50,MAX_EFFECT 9.844559585,< 4
Cn1cc(CN2CCC(F)(F)C3(CCN(c4cccc(F)c4)C3)C2)cn1 (centres undefined),PXC50,MAX_EFFECT 7.256235828,< 4
same,PXC50,MAX_EFFECT 17.57009346,< 4
FC1(F)CCN(Cc2ccccn2)CC12CCN(c1cnccn1)C2 (centres undefined),PXC50,MAX_EFFECT 7.476635514,< 4
same,PXC50,MAX_EFFECT 8.163265306,< 4
OB1OCc2cc(Cl)ncc21,PXC50,MAX_EFFECT 7.762557078,< 4
same,PXC50,MAX_EFFECT 14.1509434,< 4
COC(=O)CCNc1nc(CN2CCCCC2)nc2sc3c(c12)CCC3,PXC50,MAX_EFFECT 7.888040712,< 4
CC(C)C[C@H]1COc2ccccc2C(c2ccccc2)=N1,PXC50,MAX_EFFECT 7.8891258,< 4
same,PXC50,MAX_EFFECT 10.97308489,< 4
FC(F)(F)c1nc(N2CCOCC2)nc2c1CCCCC2,PXC50,MAX_EFFECT 8.396946565,< 4
Cc1nc(NCCN2CCNC2=O)c2ccsc2n1,PXC50,MAX_EFFECT 8.533333333,< 4
same,PXC50,MAX_EFFECT 11.11111111,< 4
Cc1sc2nc(CN3CCOCC3)nc(NC3CC3)c2c1C,PXC50,MAX_EFFECT 8.673469388,< 4
same,PXC50,MAX_EFFECT 8.838383838,< 4
CCc1nc(NCCCC(=O)O)c2c3c(sc2n1)CCC3,PXC50,MAX_EFFECT 8.905852417,< 4
Cc1nccn1CCCn1cncc1-c1ccc2c(c1)CCCN2C,PXC50,MAX_EFFECT 9.523809524,< 4
same,PXC50,MAX_EFFECT 19.43925234,< 4
CCc1nc(-n2nc(C)cc2N)c2c3c(sc2n1)CCCC3,PXC50,MAX_EFFECT 9.836065574,< 4
same,PXC50,MAX_EFFECT 10.69518717,< 4
Cc1sc2nc(CN3CCOCC3)nc(NCC3CCCO3)c2c1C (centres undefined),PXC50,MAX_EFFECT 9.836065574,< 4
same,PXC50,MAX_EFFECT 10.69518717,< 4
OB1OCc2ccccc21,PXC50,MAX_EFFECT 10.0456621,< 4
same,PXC50,MAX_EFFECT -0.566037736,< 4
Cc1cc(C(F)(F)F)nc(N(C)Cc2c(C)noc2C)n1,PXC50,MAX_EFFECT 10.44386423,< 4
same,PXC50,MAX_EFFECT 10.70496084,< 4
Cc1ccc(N2CCCC(N(C)c3ncnc4c3CCC4)C2)nn1 (centres undefined),PXC50,MAX_EFFECT 10.79812207,< 4
same,PXC50,MAX_EFFECT 20.18518519,< 4
CC(C)C[C@H](N)COc1ccc(OC(F)(F)F)c(F)c1,PXC50,MAX_EFFECT 10.87420043,< 4
same,PXC50,MAX_EFFECT 10.97308489,< 4
CCc1nc(NCCCN(C)C)c2cc(C)sc2n1,PXC50,MAX_EFFECT 12.06030151,< 4
same,PXC50,MAX_EFFECT 14.98771499,< 4
CC(=O)N1CCN(CC2OB(O)c3ccccc32)CC1 (centres undefined),PXC50,MAX_EFFECT 12.26415094,< 4
same,PXC50,MAX_EFFECT 15.06849315,< 4
COCCNc1nc(CN2CCCC2)nc2sc3c(c12)CCCC3,PXC50,MAX_EFFECT 13.54166667,< 4
same,PXC50,MAX_EFFECT 14.03508772,< 4
COC(=O)c1sc2nc(C)nc(N(C)Cc3cccnc3)c2c1C,PXC50,MAX_EFFECT 13.66120219,< 4
same,PXC50,MAX_EFFECT 13.90374332,< 4
Cc1sc2nc(CCN)nc(N(C)CCCC3CCCO3)c2c1C (centres undefined),PXC50,MAX_EFFECT 15.90909091,< 4
same,PXC50,MAX_EFFECT 18.36734694,< 4
CNc1ccc2ncc(-c3ccc4onc(N)c4c3)n2n1,PXC50,MAX_EFFECT 16.28498728,< 4
same,PXC50,MAX_EFFECT 18.85964912,< 4
Nc1noc2ccc(-c3cnc4ccc(NC5CCOCC5)nn34)cc12,PXC50,MAX_EFFECT 17.30279898,< 4
same,PXC50,MAX_EFFECT 20.1754386,< 4
